Vaccinia mCherry = vaccinia inhibition (mCherry reporter) | Vaccinia virus mCherry reporter infection, fluorescence | Potency, µM (top dose mostly 36.5 µM), without a hit: at the highest dose activity change, negative = inhibition, actives largely listed as inhibitors | 0.63% of 310,000 active | AID 720579; calls by dose curve; tested in A549 cells; note: nearly all actives have a fitted effect of over 35% in size
VACV Venus inh = inhibitors of vaccinia virus (Venus reporter) | Vaccinia virus Venus reporter expression, fluorescence | Potency, µM (top dose mostly 36.5 µM), inactives show at the highest dose activity change, negative = inhibition, actives largely listed as inhibitors | 0.46% of 330,000 active; calls by dose curve; tested in A549 cells; note: nearly all actives have a fitted effect of over 30% in size
LASV entry inh = Lassa virus entry inhibition. Lassa virus pseudotype entry inhibition, cell reporter. Potency, µM (highest dose often 37.9 µM), for the others: at the highest dose activity change, negative = inhibition, hits mostly inhibitors. 1.2% of 300,000 active. AID 540256; calls by dose curve; tested in HEK293 cells; note: nearly all actives have a fitted effect of over 50% in size
Marburg entry inh = inhibitors of Marburg virus binding or cell entry; 1.8% of 300,000 active; Potency, µM (titrated, usually from 37.8 µM), for inactives: at the top dose activity change, negative = inhibition, actives largely listed as inhibitors; Marburg virus pseudotyped entry inhibition, cell reporter; AID 540276; calls by dose curve; tested in HEK293 cells
Starred values were filed as active, the others as inactive; [ ] = dose if it differs, or a comment. Compounds with a hit are over-represented: about 2.5% of the library has one in this group of screens. % is set by controls: 0 for no effect and ±100 for the full control effect; potency is the fitted concentration of half-maximal effect.

What do the screens show for `CC1=CC[C@@H](COc2ccccc2)O[C@@]2(C1)C(=O)N(Cc1ccc(F)cc1)c1ccccc12`?
Marburg entry inh: -2.3%[14.2 µM]

Results for Cc1ccc(CN2CCc3nnc(C(NS(C)(=O)=O)C(C)C)n3CC2)cc1C (stereo not drawn) ?
Vaccinia mCherry: -23.7%; VACV Venus inh: -15.4%

What do the screens show for `O=C(OCc1cn([C@@H]2C[C@H](c3ccc(Cl)cc3)N(CC3CCCCC3)C[C@H]2O)nn1)c1ccccc1`?
Vaccinia mCherry: -5.5%; VACV Venus inh: -20.1%

Results for N#CC(=C1CCCC1)c1nc(-c2ccccc2O)cs1 ?
VACV Venus inh: -21.4%; LASV entry inh: 10µM*; Marburg entry inh: inconclusive

How did CC(C)CNc1ncnc2c1sc1nc(N3CCOCC3)c3c(c12)CC(C)(C)OC3 do in these assays?
VACV Venus inh: 3.7%; LASV entry inh: -8.2%; Marburg entry inh: 18.2%

Results for C=CCNC(=O)[C@H]1C=C(OC)C(=O)C[C@H]2c3ccccc3C[C@]12C ?
Marburg entry inh: -22.5%[14.2 µM]

What do the screens show for `O=C(CCCCn1c(=O)[nH]c2ccccc2c1=O)N1CCN(c2cccc(C(F)(F)F)c2)CC1`?
Vaccinia mCherry: inconclusive; VACV Venus inh: inconclusive; LASV entry inh: 16.4µM*; Marburg entry inh: 9.2µM*

Results for O=c1c2ccccc2sn1-c1ccc(Cl)c(S(=O)(=O)N2CCOCC2)c1 ?
Vaccinia mCherry: -27.7%; VACV Venus inh: -19.5%

What do the screens show for `CSc1ccccc1C(=O)NCC1Cc2cc(F)cc(-c3cnccn3)c2O1` (stereo not drawn)?
Vaccinia mCherry: -14.6%; VACV Venus inh: -7.4%

Results for Cc1nc([N+](=O)[O-])c(C(=O)OCc2ccccc2Br)n1C ?
Vaccinia mCherry: -9.8%; VACV Venus inh: -6.4%; LASV entry inh: inconclusive; Marburg entry inh: -9.5%[46.1 µM]

How did O=C(Nc1cc(C(F)(F)F)ccc1F)C1CCC1 do in these assays?
VACV Venus inh: -11.1%; LASV entry inh: 10.3%; Marburg entry inh: 6.6%[46.1 µM]

How did CCc1cc(C(=O)NCc2c(C)ncc3c2CCN(C(=O)C2=CCCC2)C3)no1 do in these assays?
Vaccinia mCherry: -7.7%; VACV Venus inh: 7.4%

How did COc1cccc(-c2nc(-c3ccccn3)no2)c1 do in these assays?
LASV entry inh: 1.46µM*; Marburg entry inh: 2.31µM*

Results for CC(C)(C)[C@H]1CCC(=O)N(CCSc2ccc(Br)cc2)CC1 ?
Vaccinia mCherry: -17.4%; VACV Venus inh: -13.7%

How did CC(O)(COc1ccccc1)c1ccc2c(c1)CN(Cc1ccc3nsnc3c1)CCO2 (stereo not drawn) do in these assays?
Vaccinia mCherry: -11.6%; VACV Venus inh: 5.6%

Results for CCO[C@H]1[C@H](NC(=O)c2cccnc2)c2ccccc2C12CCN(C(=O)c1ccoc1)CC2 ?
Vaccinia mCherry: -2.8%; VACV Venus inh: 6.4%

How did COc1cc(OC)nc(-n2ncc(Br)c(Br)c2=O)n1 do in these assays?
Vaccinia mCherry: inconclusive; VACV Venus inh: 11.2µM*; LASV entry inh: 1.26µM*; Marburg entry inh: 1.64µM*

How did COc1ccc2[nH]cc(CCCN3C(=O)c4ccccc4C3=O)c2c1 do in these assays?
Vaccinia mCherry: -7.6%; VACV Venus inh: -5.8%; LASV entry inh: 11.2µM*; Marburg entry inh: inconclusive

How did CCc1nn2cc(-c3ccccc3)nc2s1 do in these assays?
LASV entry inh: 8.2µM*; Marburg entry inh: 18.3µM*

What do the screens show for `CCN1CCCC1CN(Cc1cc2ccc(C)cc2[nH]c1=O)C(=S)Nc1ccccc1OC` (stereo not drawn)?
Vaccinia mCherry: -12.1%; VACV Venus inh: -25.0%; LASV entry inh: -17.9%; Marburg entry inh: inconclusive

Results for CC1(C)CC(N2CCCC2)=CC(=[N+]2CCCCCC2)C1 ?
LASV entry inh: inconclusive; Marburg entry inh: 1.46µM*

How did COc1ccccc1N1CCN(C(=O)C2CCCN(S(=O)(=O)c3ccc4c(c3)CCCN4C(C)=O)C2)CC1 (stereo not drawn) do in these assays?
Vaccinia mCherry: -24.6%; VACV Venus inh: -13.4%; LASV entry inh: inconclusive; Marburg entry inh: 11.2µM*

How did O=[N+]([O-])c1ccc(O)c(C2=NNC(c3ccccc3F)C2)c1 (stereo not drawn) do in these assays?
Vaccinia mCherry: inconclusive; VACV Venus inh: 11.2µM*; LASV entry inh: inconclusive; Marburg entry inh: inconclusive

How did C=CCn1c(SCC(=O)Nc2sccc2C(N)=O)nc2sc(CC)cc2c1=O do in these assays?
VACV Venus inh: 10µM*; LASV entry inh: inconclusive; Marburg entry inh: 12.6µM*

What do the screens show for `CC(=O)Nc1c(O)[nH]c2ccccc12`?
Vaccinia mCherry: -2.8%; VACV Venus inh: -12.6%; LASV entry inh: 6.4%; Marburg entry inh: 24.3%

What do the screens show for `COc1cccc(-c2cc(C(=O)N3CCOCC3)no2)c1`?
Vaccinia mCherry: -2.8%; VACV Venus inh: -1.8%; LASV entry inh: -21.0%[46.1 µM]; Marburg entry inh: 10µM*

What do the screens show for `C=CC[C@@H]1C=C[C@@H](ON=C2[C@H]3CCn4c(=O)n(-c5ccccc5)c(=O)n4[C@@H]3[C@H](O)[C@@H]3O[C@H]23)[C@@H](CO)O1`?
Marburg entry inh: -21.9%[14.2 µM]

How did Cn1nnnc1Sc1ncnc2scc(-c3ccccc3)c12 do in these assays?
Vaccinia mCherry: inconclusive; VACV Venus inh: inconclusive; LASV entry inh: inconclusive; Marburg entry inh: 7.08µM*

What do the screens show for `COc1cc(OC)cc(C(=O)N2CCCC(n3cc(C(=O)NCC(C)C)nn3)C2)c1` (stereo not drawn)?
Vaccinia mCherry: -10.1%; VACV Venus inh: -3.5%

Results for COc1cc(Cl)c(CN2CCCC(CO)(Cc3ccccc3F)C2)cc1OC (stereo not drawn) ?
Vaccinia mCherry: -26.8%; VACV Venus inh: -28.8%; LASV entry inh: inconclusive; Marburg entry inh: 2.82µM*

What do the screens show for `CCOC(=O)c1c(CN2CCCCC2)n(C)c2cc(Br)c(OC)cc12`?
Vaccinia mCherry: -10.5%; VACV Venus inh: -12.4%; LASV entry inh: inconclusive; Marburg entry inh: inconclusive

Results for COc1ccc(Cl)cc1S(=O)(=O)N1CCN(C(=O)c2n[nH]c(=O)c3ccccc23)CC1 ?
Vaccinia mCherry: 28.2µM*; VACV Venus inh: inconclusive; LASV entry inh: inconclusive; Marburg entry inh: inconclusive

What do the screens show for `CCOC(=O)c1sc(NC(C)=O)cc1C`?
Vaccinia mCherry: inactive; VACV Venus inh: -24.8%

What do the screens show for `CN1C(=O)/C(=C/c2ccc3c(c2)OCO3)N=C1c1ccccc1`?
Vaccinia mCherry: -12.7%; VACV Venus inh: -6.0%; LASV entry inh: 1.0%; Marburg entry inh: -15.1%

Results for Cc1ccc(CN2CCc3nnc(C(NC(=O)c4ccoc4)C(C)C)n3CC2)cc1C (stereo not drawn) ?
Vaccinia mCherry: -21.3%; VACV Venus inh: -12.5%

Results for Cc1cc(C)cc(NC(=O)Nc2cc(S(=O)(=O)N(C)C)ccc2C)c1 ?
Vaccinia mCherry: inactive[7.34 µM]; VACV Venus inh: -6.2%[7.34 µM]; LASV entry inh: 12.6µM*; Marburg entry inh: inconclusive

How did Cn1c(=O)c2c(nc(CN3CCN(CCO)CC3)n2Cc2cccc3ccccc23)n(C)c1=O do in these assays?
LASV entry inh: -18.7%; Marburg entry inh: 11.6µM*

What do the screens show for `O=C1[C@H]2[C@@H]3[C@@H](O)[C@H](O)CC(=NOCc4ccccc4)[C@@H]3CC[C@H]2C(=O)N1C1CCCCC1`?
LASV entry inh: -8.1%[14.3 µM]; Marburg entry inh: -13.6%[14.2 µM]

What do the screens show for `Nc1ccc(-c2nc3c(Cl)cc(N)cc3[nH]2)cc1`?
Vaccinia mCherry: -9.6%; VACV Venus inh: -12.6%; LASV entry inh: 11.2µM*; Marburg entry inh: inconclusive

What do the screens show for `COCC1CCCN(Cc2ccc3c(c2)CN(C(=O)c2cn4ccc(C)cc4n2)CCO3)C1` (stereo not drawn)?
Vaccinia mCherry: -8.0%; VACV Venus inh: -0.5%
